Activity calls are given as the source filed them.
How the values were obtained:
[1] = binders of probe aFSTL3 on microarray, primary screen, stem cell growth factor project, biochemical, small-molecule microarray, fluorescence 635/667 (AID 1064); conditions: higher = more signal;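 further: measures binding of the biotinylated anti-FSTL3 antibody to printed compounds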
[2] = binders from COS7 lysate, DM2A8 probe, primary screen, torsin A project, cell lysate, small-molecule microarray, fluorescence 635/667 (AID 1065); conditions: higher = more signal, COS7 lysate expressing mutant human TOR1A
[3] = binders of probe aFGF2 on microarray, primary screen, stem cell growth factor project, biochemical, small-molecule microarray, fluorescence 635/667 (AID 1067); conditions: higher = more signal;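 further: measures binding of biotinylated aFGF2 protein to printed compounds on slides; z-score merges feature fluorescence and signal-to-noise across triplicate slides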
[4] = binders of probe aFGF10 on microarray, primary screen, stem cell growth factor project, biochemical, small-molecule microarray, fluorescence 635/667 (AID 1071); conditions: higher = more signal;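 further: score merges 667 nm spot intensity and signal to noise from triplicate slides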
[5] = molecular target: Neurogenic locus notch homolog protein 2 (Homo sapiens) (UniProt Q04721); assay: Notch2 binders on small-molecule microarrays, primary screen, biochemical, small-molecule microarray, 635 nm fluorescence, stem cell growth factors (AID 1073); conditions: Notch2 binding, higher = more signal
[6] = molecular target: Pro-neuregulin-1, membrane-bound isoform (Homo sapiens) (UniProt Q02297); assay: NRG1 binders on small-molecule microarrays, primary screen, psychiatric disease protein project, biochemical, small-molecule microarray, fluorescence 635/667 (AID 1075); conditions: NRG1 binding, 635 nm fluorescence, higher = more signal;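 further: score combines 667 nm spot fluorescence with signal to noise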
[7] = system: Neuregulin-1 EGF-like domain; assay: binders of neuregulin-1 EGF-like domain, primary screen, biochemical, small-molecule microarray, 635 nm fluorescence (AID 1081); conditions: small-molecule microarray binding, higher = more signal;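 further: binding of the protein to compounds printed on small-molecule microarray slides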
[8] = FRG1 promoter luciferase signal modulators, primary screen, FRG1 inhibition for FSHD, cell-based, C2C12 myotubes, firefly/Renilla luciferase, luminescence (AID 1084); conditions: higher = more signal, called active from +8 up or from −8 down
[9] = binders of probe aFST on microarray, primary screen, stem cell growth factor project, biochemical, small-molecule microarray, fluorescence 635/667 (AID 1086); conditions: higher = more signal;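 further: score merges 667 nm fluorescence with signal-to-noise of each printed compound spot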
[10] = binders of probe aHhip on microarray, primary screen, stem cell growth factor project, biochemical, small-molecule microarray, fluorescence 635/667 (AID 1087); conditions: higher = more signal;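 further: score merges spot fluorescence at 667nm with spot signal to noise ratio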
[11] = system: PRMT1 (protein arginine N-methyltransferase 1); assay: PRMT1 binders on small-molecule microarrays, primary screen, biochemical, small-molecule microarray, 635 nm fluorescence (AID 1088); conditions: small-molecule microarray binding, higher = more signal;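 further: binding of Prmt1 protein to compounds spotted on small-molecule microarray slides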
[12] = yeast growth modulation, basal conditions, primary screen, YJM789 clinical isolate, OD600, 24 h (AID 1089);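 further: growth of clinical yeast isolate S. cerevisiae YJM 789 seeded 1000 cells per well; test concentration not given here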; conditions: S. cerevisiae YJM789 growth, higher = more signal, called active from +8 up or from −8 down
[13] = fission yeast growth modulation, primary screen, strain 972, OD600, 24 h, no modulator (AID 1090);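 further: basal condition with compound alone and no growth modifier present; test concentration not given here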; conditions: S. pombe 972 growth, higher = more signal, called active from +8 up or from −8 down
[14] = S. cerevisiae growth modulation with rapamycin, primary screen, strain BY4716, OD600, 96 h (AID 1091); conditions: higher = more signal, called active from +8 up or from −8 down; further: test concentration not given here
[15] = molecular target: Torsin-1A-interacting protein 2 (Homo sapiens) (UniProt Q8NFQ8); assay: LULL1 binders on small-molecule microarray, primary screen, cell lysate, human LULL1 lysate, 635/667 nm fluorescence (AID 1092); conditions: hLULL1 lysate binding, 635 nm fluorescence, higher = more signal;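 further: probe is lysate of COS7 cells overexpressing human LULL1; score merges per-feature 667 nm fluorescence with signal-to-noise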
[16] = E. coli growth modulation, two-sided OD650, primary screen, E. coli filamentation project, strain DRC41, 24 h (AID 1093); conditions: OD650, 24 h, higher = more signal, called active from +8 up or from −8 down;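 further: MC1000 strain lacking acrAB efflux and sulA so SOS filamentation is blocked; test concentration not given here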
[17] = small-molecule microarray binders of probe aLefty2, primary screen, biochemical, biotinylated probe, 635/667 nm fluorescence (AID 1094); conditions: higher = more signal;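 further: score merges spot fluorescence near 667 nm with spot signal-to-noise ratio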
[18] = system: Noggin (protein binding on small-molecule microarray); assay: Noggin binders on small-molecule microarray, primary screen, biochemical, 635/667 nm fluorescence (AID 1095); conditions: 635 nm fluorescence, higher = more signal;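 further: score merges 667 nm feature fluorescence with signal to noise over triplicate slides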
[19] = molecular target: Neurogenic locus notch homolog protein 3 (Homo sapiens) (UniProt Q9UM47); assay: NOTCH3 binders on small-molecule microarray, primary screen, biochemical, 635/667 nm fluorescence (AID 1096); conditions: NOTCH3 binding, 635 nm fluorescence, higher = more signal
[20] = small-molecule microarray binders of probe aEGFR, primary screen, biochemical, biotinylated probe, 635/667 nm fluorescence (AID 1097); conditions: higher = more signal;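 further: probe is a biotinylated anti-EGFR antibody binding compounds printed on slides; score combines fluorescence near 667 nm and signal to noise of each spot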

Sequence of Pro-neuregulin-1, membrane-bound isoform (Homo sapiens) (Q02297 whole entry, looked up, the tested form may be a part, canonical isoform): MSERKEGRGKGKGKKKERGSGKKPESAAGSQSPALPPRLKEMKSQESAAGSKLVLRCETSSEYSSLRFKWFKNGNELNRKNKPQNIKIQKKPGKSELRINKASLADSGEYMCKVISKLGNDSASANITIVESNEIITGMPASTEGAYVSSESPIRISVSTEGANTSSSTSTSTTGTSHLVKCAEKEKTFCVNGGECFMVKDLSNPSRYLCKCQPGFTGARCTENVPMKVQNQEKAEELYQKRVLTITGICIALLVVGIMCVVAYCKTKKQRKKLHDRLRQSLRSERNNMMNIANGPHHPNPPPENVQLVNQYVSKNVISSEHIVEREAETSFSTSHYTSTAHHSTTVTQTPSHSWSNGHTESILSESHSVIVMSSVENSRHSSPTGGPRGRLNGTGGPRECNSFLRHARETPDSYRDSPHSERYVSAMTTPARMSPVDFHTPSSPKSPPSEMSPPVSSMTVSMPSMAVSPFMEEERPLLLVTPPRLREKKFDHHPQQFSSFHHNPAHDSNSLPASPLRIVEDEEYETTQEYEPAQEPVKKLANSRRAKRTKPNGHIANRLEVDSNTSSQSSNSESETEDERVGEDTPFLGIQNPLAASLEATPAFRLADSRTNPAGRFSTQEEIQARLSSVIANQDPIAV
Sequence of Torsin-1A-interacting protein 2 (Homo sapiens) (Q8NFQ8 whole entry, looked up): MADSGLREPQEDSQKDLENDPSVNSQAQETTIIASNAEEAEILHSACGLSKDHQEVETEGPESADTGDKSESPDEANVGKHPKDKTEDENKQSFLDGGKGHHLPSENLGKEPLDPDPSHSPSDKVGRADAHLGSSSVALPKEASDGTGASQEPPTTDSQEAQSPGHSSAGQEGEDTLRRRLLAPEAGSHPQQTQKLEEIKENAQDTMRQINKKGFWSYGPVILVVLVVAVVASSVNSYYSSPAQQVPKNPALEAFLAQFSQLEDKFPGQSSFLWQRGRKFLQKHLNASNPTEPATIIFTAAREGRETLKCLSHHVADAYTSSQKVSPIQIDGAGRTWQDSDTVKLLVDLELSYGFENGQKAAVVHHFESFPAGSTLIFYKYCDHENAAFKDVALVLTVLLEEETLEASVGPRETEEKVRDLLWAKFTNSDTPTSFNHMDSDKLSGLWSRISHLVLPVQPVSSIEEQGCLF
Sequence of Neurogenic locus notch homolog protein 3 (Homo sapiens) (Q9UM47 whole entry, looked up): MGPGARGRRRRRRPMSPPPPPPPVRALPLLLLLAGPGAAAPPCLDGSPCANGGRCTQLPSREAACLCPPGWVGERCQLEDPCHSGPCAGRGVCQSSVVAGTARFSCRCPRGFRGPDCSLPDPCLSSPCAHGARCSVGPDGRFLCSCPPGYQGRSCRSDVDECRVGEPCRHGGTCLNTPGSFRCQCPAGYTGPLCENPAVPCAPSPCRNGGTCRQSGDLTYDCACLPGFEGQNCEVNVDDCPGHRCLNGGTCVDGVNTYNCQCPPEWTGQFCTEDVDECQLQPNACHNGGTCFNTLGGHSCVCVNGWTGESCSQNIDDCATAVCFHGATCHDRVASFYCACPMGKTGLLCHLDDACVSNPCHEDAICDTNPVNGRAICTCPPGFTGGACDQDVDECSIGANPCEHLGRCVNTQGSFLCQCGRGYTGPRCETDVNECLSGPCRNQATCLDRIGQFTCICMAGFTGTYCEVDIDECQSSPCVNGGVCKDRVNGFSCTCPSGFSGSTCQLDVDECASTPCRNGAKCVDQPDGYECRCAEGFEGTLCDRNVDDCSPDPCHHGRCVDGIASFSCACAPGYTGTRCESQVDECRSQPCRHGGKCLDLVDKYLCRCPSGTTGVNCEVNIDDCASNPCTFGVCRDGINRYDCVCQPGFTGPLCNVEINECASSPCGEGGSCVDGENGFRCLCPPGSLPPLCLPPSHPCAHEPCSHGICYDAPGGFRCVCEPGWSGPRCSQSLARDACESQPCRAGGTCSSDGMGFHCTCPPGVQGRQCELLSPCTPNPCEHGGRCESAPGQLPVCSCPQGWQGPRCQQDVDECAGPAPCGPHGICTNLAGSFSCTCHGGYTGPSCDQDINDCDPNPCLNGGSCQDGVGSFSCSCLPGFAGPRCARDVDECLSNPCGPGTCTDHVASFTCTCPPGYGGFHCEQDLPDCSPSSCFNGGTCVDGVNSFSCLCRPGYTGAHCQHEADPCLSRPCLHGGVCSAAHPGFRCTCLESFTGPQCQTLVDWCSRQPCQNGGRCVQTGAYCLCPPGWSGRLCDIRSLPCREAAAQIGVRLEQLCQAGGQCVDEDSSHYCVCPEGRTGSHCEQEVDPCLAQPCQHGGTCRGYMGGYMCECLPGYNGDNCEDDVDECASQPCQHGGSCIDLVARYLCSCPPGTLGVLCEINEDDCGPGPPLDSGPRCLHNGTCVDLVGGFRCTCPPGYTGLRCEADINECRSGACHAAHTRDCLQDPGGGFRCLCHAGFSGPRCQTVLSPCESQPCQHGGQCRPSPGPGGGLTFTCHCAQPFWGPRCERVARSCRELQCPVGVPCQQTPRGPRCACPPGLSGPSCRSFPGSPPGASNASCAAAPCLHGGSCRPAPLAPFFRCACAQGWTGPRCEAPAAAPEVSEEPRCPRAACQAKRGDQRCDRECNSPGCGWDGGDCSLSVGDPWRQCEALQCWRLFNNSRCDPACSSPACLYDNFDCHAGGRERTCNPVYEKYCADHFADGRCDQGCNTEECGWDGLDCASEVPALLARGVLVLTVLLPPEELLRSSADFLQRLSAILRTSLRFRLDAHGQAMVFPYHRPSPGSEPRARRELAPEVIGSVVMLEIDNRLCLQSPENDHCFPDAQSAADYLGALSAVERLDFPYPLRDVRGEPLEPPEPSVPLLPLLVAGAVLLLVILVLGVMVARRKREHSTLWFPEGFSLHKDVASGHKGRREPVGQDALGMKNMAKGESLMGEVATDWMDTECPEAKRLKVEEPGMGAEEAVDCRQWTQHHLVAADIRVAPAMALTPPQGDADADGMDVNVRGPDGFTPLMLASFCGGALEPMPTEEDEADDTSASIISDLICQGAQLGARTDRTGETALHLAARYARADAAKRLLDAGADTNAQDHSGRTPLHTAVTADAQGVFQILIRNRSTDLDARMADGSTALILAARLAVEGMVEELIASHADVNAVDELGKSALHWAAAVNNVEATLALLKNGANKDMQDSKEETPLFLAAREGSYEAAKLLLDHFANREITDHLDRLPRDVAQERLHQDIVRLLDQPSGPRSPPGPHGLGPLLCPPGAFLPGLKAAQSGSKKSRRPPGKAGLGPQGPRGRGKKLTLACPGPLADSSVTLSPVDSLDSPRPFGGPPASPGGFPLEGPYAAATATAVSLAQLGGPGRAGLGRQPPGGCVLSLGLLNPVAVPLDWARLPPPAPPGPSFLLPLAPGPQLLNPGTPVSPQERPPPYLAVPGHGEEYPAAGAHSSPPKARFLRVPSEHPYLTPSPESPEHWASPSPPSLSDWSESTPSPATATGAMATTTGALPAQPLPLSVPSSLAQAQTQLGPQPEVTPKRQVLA

SMILES	composite z-score [1]	composite z-score [2]	composite z-score [3]	composite z-score [4]	composite z-score [5]	composite z-score [6]	composite z-score [7]	z-score [8]	composite z-score [9]	composite z-score [10]	composite z-score [11]	z-score [12]	z-score [13]	z-score [14]	composite z-score [15]	z-score [16]	composite z-score [17]	composite z-score [18]	composite z-score [19]	composite z-score [20]
O=C1O[C@H](c2ccccc2)[C@H](c2ccccc2)N2[C@H]1[C@@H](C(=O)N1CCN(c3ncccn3)CC1)[C@]1(C(=O)Nc3ccc(C#CC4(O)CCCCCC4)cc31)[C@H]2c1ccc(O)cc1	0.406	2.01	-0.0125	1.04	0.607	1.54	1.28	0.0132 (inactive)	0.0718	-0.0645	1.55	0.736 (inactive)	-0.391 (inactive)	1.21 (inactive)	2.57	2.61 (inactive)	-0.209	1.2	1.11	-0.0225
COc1ccc([Si](C)(C)[C@@H]2[C@@H](CC(=O)N3Cc4ccccc4C[C@H]3CO)O[C@]3(C(=O)N(Cc4ccc(I)cc4)c4ccccc43)[C@H]2C)cc1	-0.127	0.0826	-0.136	0.184	0.472	0.537	0.909	-2.83 (inactive)	0.259	-0.204	1.57	0.391 (inactive)	0.956 (inactive)	2.07 (inactive)	0.603	2.19 (inactive)	0.0007	1.92	1.1	-0.0982
COc1ccc(NN2C(C(O)c3ccccc3)C=CC3C(=O)N(C4CCCCC4)C(=O)C32)cc1 (stereo not given)	0.0373	0.166	0.0402	0.851	1.59	1.39	1.3	1.78 (inactive)	1.5	0.224	1.56	-0.0673 (inactive)	0.991 (inactive)	1.34 (inactive)	3.34	0.0456 (inactive)	0.107	1.08	1.06	0.0953
[N-]=[N+]=NCc1ccccc1[C@H]1OC(c2ccc(OCCCO)cc2)=N[C@@]1(CCS(=O)(=O)c1ccccc1)C(=O)NCCN1CCOCC1	-0.0144	-0.523	0.126	1.04	1.67	1.57	1.27	3.26 (inactive)	1.16	-0.0095	1.56	0.917 (inactive)	0.306 (inactive)	1.27 (inactive)	3.5	-0.0501 (inactive)	0.181	0.0038	1.06	0.214
COC(=O)[C@@]1(Cc2ccc(F)cc2)[C@H]2c3cc(C(=O)N4CCCC4)n(CCSCCO)c3C[C@H]2CN1C(=O)c1ccccc1	0.349	-0.366	0.157	0.359	1.53	1.82	1.32	-0.0476 (inactive)	1.21	-0.174	-0.665	0.856 (inactive)	1.25 (inactive)	0.727 (inactive)	3.54	-0.0319 (inactive)	0.314	-0.906	0.225	0.0726
COc1ccc([Si](C)(C)[C@@H]2[C@@H](CC(=O)N(CCO)Cc3ccccc3)O[C@]3(C(=O)N(Cc4cccc(I)c4)c4ccccc43)[C@H]2C)cc1	2.68	1.17	-0.0422	0.396	0.779	0.496	1.13	-0.939 (inactive)	0.42	0.572	1.46	-0.0171 (inactive)	1.27 (inactive)	3.46 (inactive)	0.444	0.645 (inactive)	0.0553	1.51	1.07	0.0102
COC(=O)[C@@]1(Cc2ccc(F)cc2)[C@H]2c3cc(C(=O)N(C)C)n(CCF)c3C[C@H]2CN1C(=O)c1ccccc1	0.267	0.0612	0.131	0.623	1.22	1.83	1.06	-1.3 (inactive)	0.329	0.0274	-0.0162	-2.02 (inactive)	0.287 (inactive)	-0.318 (inactive)	2.35	1.25 (inactive)	0.265	0.104	-0.0282	-0.0896
COc1cc2c(cc1OC)CN(C(=O)[C@@H]1[C@H]3C(=O)O[C@H](c4ccccc4)[C@H](c4ccccc4)N3[C@H](c3ccc(O)cc3)[C@@]13C(=O)Nc1ccc(C#CC4=CCCCC4)cc13)CC2	0.105	0.576	-0.0899	0.864	1.48	0.347	1.13	0.561 (inactive)	0.588	0.0479	1.55	1.63 (inactive)	-0.921 (inactive)	1.88 (inactive)	2.44	2.11 (inactive)	-0.0753	0.82	1.08	0.0324
CN1C(=O)C2C=CC(C(O)c3ccc(I)cc3)N(N(c3ccccc3)c3ccccc3)C2C1=O (stereo not given)	0.75	-0.272	-0.0507	-0.454	0.333	0.495	-0.0493	0.586 (inactive)	0.428	-0.176	0.364	0.413 (inactive)	1.38 (inactive)	1.45 (inactive)	0.155	-1.07 (inactive)	0.17	-0.569	-0.239	-0.0903
C[N+](C)(C)CCCC[C@@H]1NC(=O)[C@H]2C[C@@H](C(=O)NCCCCCN)[C@@H](c3ccc(O)cc3)N2C1=O	0.0912	1.95	-0.0593	0.873	0.717	1.79	1.21	-0.0231 (inactive)	1.2	0.0722	1.54	-0.407 (inactive)	-2.01 (inactive)	-1.2 (inactive)	3.06	-0.162 (inactive)	0.0829	1.57	1.11	0.152

— PubChem BioAssay
